Sampled rows, rich in hits. Any-hit rate of the full collection: about 1.6%.
SIRT5 block: sirtuin-5 (human) deacylase inhibition; inhibition, % at 15 µM; hit rate 1.1% among 330,000; AID 652115; Q9NXA8; Purified SirT5, succinyl-peptide AMC, trypsin-coupled fluorescence; in the data active = inhibition above about 15%
Target sequence (Q9NXA8 whole entry, looked up): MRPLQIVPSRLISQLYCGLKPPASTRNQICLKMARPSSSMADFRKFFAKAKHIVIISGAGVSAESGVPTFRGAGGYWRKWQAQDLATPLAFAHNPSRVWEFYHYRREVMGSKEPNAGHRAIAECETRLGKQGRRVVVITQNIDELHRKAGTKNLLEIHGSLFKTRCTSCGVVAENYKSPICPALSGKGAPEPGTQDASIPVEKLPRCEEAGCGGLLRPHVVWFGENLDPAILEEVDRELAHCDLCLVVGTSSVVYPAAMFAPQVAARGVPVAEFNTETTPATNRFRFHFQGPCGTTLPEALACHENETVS
NSD2 HMT inh: inhibitors of human histone methyltransferase NSD2; NSD2 peptide methylation, AlphaScreen, 120 min; inhibition, % at 12.5 µM; hit rate 0.54% among 310,000; AID 743445; in the data active = inhibition above about 50%
UBC9 SUMO inh: blocks human SUMOylation mediated by UBC9 | P63279 | HTRF SUMOylation assay, SAE1/SAE2 + UBC9, in vitro | inhibition, % at 35 µM | hit rate 0.36% among 290,000; in the data active = inhibition above about 50%, passing the limit was not always enough
Target sequence (P63279 whole entry, looked up): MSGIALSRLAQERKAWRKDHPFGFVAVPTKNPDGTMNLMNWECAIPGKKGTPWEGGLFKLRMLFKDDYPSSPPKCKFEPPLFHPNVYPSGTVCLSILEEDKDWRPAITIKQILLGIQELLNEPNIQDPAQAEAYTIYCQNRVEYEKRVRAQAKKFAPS
Casp6 inh: blocks human caspase-6 cleavage activity; AID 686996; P55212; purified caspase-6, Z-VEID-R110 cleavage fluorescence; inhibition, % at 12.5 µM; hit rate 0.53% among 350,000;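 active = mean inhibition across replicates at least about 35%, with every replicate also reaching that limit, limit read from the data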;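 note: 0% = median of neutral control wells and 100% = no fluorescence left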
* = called active by the depositor; nt = not tested or not shown; ! = a repeat was not active.

SMILES | SIRT5 block | NSD2 HMT inh | UBC9 SUMO inh | Casp6 inh
COc1ccc(S(=O)(=O)N(C)C[C@H]2Oc3cc(C#CC4CCCC4)ccc3S(=O)(=O)N([C@H](C)CO)C[C@H]2C)cc1 | 4.8 | nt | nt | -1.5
Oc1cc2c(cc1O)C1c3ccc(O)c(O)c3OCC1(O)C2 (stereo unspecified) | 0.6 | nt | 24.7 | 42.1*
O=C(C[C@H]1CC[C@@H]2[C@H](COC[C@@H](O)CN2S(=O)(=O)c2ccccc2)O1)NCc1ccc2c(c1)OCO2 | -0.9 | nt | nt | 3.3
O=C(CCN1C(=O)/C(=C/c2ccccc2Cl)SC1=S)Nc1ccccc1C(=O)O | 17.8* | 12.6 | 12.1 | 1.0
Cn1c(-c2ccc(C=O)s2)nc2c3ccccc3c3ccccc3c21 | nt | -3.6 | 97.4* | nt
COc1ccc(Cc2c(-c3ccccc3)nc3ccc(C)cn23)c(C)c1 | -2.3 | nt | nt | 7.7
CO[C@@H]1CN(C)C(=O)c2ccc(NC(=O)c3ccc(Oc4ccccc4)cc3)cc2OC[C@H](C)NC[C@H]1C | 2.7 | nt | nt | -0.4
COc1ccc(CN2CCC(C)=CC2C)cc1 (stereo unspecified) | 0.6 | nt | nt | 2.1
O=C(CCCN1C(=O)/C(=C\c2ccccc2)SC1=S)Nc1ccc(O)cc1C(=O)O | -1.1 | 24.3 | -2.8 | nt
CO[C@H]1CN(C)C(=O)c2ccc(NC(C)=O)cc2OC[C@@H](C)N(Cc2ccc(F)cc2)C[C@@H]1C | 0.1 | nt | nt | nt
O=C(O)c1ccccc1NS(=O)(=O)c1ccc(N/N=C/c2ccc(O)c(O)c2)c([N+](=O)[O-])c1 | 20.7* | 115.8* | nt | 63.8*
O=C(c1cc([N+](=O)[O-])ccc1N1CCCC1)N1CCCC1 | 15.8* | -0.3 | 5.4 | 4.5
O=C1NC(Cc2ccc(O)cc2)c2nc3ccc(F)cc3c(=O)n2-c2ncccc21 (stereo unspecified) | 21.5* | nt | nt | 6.9
COCCCNC(=O)c1ccc(CN2CCc3ccccc3C2)cc1 | 22.9* | 3.3 | -1.4 | -4.0
O=C(C1CCCC1)N1C[C@@H]2N[C@H](C1)C2c1ccc(-c2ccccc2F)cc1 (stereo partly specified) | 25.2*! | nt | nt | 2.3
CCc1cc[n+](C2=C([O-])c3ccccc3C(=O)/C2=N\S(=O)(=O)c2cccs2)cc1 | -5.2 | 82.5* | 59.2* | 3.9
OC[C@@H]1[C@H](c2ccc(C3=CCCCC3)cc2)[C@@H](CNC2CCCC2)N1CC1CC1 | 0.0 | nt | nt | 0.2
Cc1cc(SCC(=O)OC/C(O)=C(\C#N)c2nc3ccccc3[nH]2)c(C)cc1Br | 0.1 | 0.8 | 54.7* | -4.4
C[C@@H]1CN([C@H](C)CO)C(=O)c2cccc(NC(=O)CCCCCC(=O)Nc3ccccc3N)c2O[C@H]1CN(C)Cc1ccc(-c2ccccc2)cc1 | 16.6* | nt | nt | 1.6
Cc1ccc(S(=O)(=O)N[C@@H](CO)C(=O)N[C@@H](Cc2ccc(O)cc2)C(=O)O)cc1 | 21.3* | -0.6 | 15.1 | 1.5
COc1ccccc1N1CCN(CCC(=O)Nc2ccc3c(c2)OCO3)CC1 | nt | -1.1 | -1.9 | nt
COC(=O)C[C@H]1C[C@@H]2c3cc(NC(=O)NC4CCCCC4)ccc3O[C@@H]2[C@H](CO)O1 | 2.3 | nt | nt | 0.0
COc1ccc(/C=C2\SC(=Nc3ccccc3)NC2=O)cc1 | nt | nt | 7.4 | nt
CCC(=O)N1CC(=O)N2[C@H](CO)[C@@H](c3ccc(C#CCC(C)C)cc3)[C@H]2C1 | -4.5 | nt | nt | -1.7
COc1ccc(C#Cc2ccc3c(c2)[C@@H]2[C@@H](CCN2C(=O)c2ccncc2)[C@@H](CO)N3C)cc1 | -0.8 | nt | nt | 3.1
SMILES | SIRT5 block | NSD2 HMT inh | UBC9 SUMO inh | Casp6 inh
C[C@H]1CN([C@@H](C)CO)C(=O)c2cc(NC(=O)Nc3ccc(C(F)(F)F)cc3)ccc2O[C@H]1CN(C)Cc1ccc2c(c1)OCO2 | 0.5 | nt | nt | 0.0
O=C(C[C@H]1CC[C@@H]2[C@H](COC[C@H](O)CN2S(=O)(=O)c2ccc(F)cc2)O1)N[C@H]1CCN(Cc2ccccc2)C1 | -5.1 | nt | nt | -1.2
COCCNC(C)C(=O)C12CC3CC(CC(C3)C1)C2 (stereo unspecified) | -0.8 | -1.2 | 4.2 | 0.5
O=C(NCCc1ccc(Cl)cc1)C1CCC(=O)N(C2CCCCCC2)C1 (stereo unspecified) | 24.8* | -3.5 | 1.0 | 28.6
C[C@@H]1CN([C@H](C)CO)C(=O)c2cc(NS(=O)(=O)c3ccc(Cl)cc3)ccc2O[C@H]1CN(C)Cc1ccc(Oc2ccccc2)cc1 | 10.3 | nt | nt | 0.1
COc1ccc(NC(=O)Nc2ccc3c(c2)C(=O)N([C@@H](C)CO)C[C@H](C)[C@@H](CN(C)C(=O)Nc2ccc(F)cc2)OCCCC[C@H](C)O3)cc1 | 17.3* | nt | nt | 0.2
CCOC(=O)c1c(CS(=O)(=O)c2ccccc2)n(C)c2cc(Br)c(O)cc12 | 18.0* | -1.6 | 7.5 | -3.6
O=C(CC(F)(F)F)N1C[C@H]2[C@@H](c3ccccc31)[C@H](CO)N2C(=O)C1CC1 | 1.2 | nt | nt | 1.9
Cc1cc(C)n(C(=O)c2cccc([N+](=O)[O-])c2C)n1 | 33.7* | 0.1 | 13.8 | 1.3
N#CC1=C(N)NC(SCC(=O)O)=C(C#N)C12CCCC2 | nt | 0.0 | 11.6 | nt
Cc1ccc(S(=O)(=O)N(C)C[C@@H]2Oc3ncc(C#Cc4ccc(C(F)(F)F)cc4)cc3C(=O)N([C@H](C)CO)C[C@@H]2C)cc1 | 24.8* | nt | nt | 3.4
Cc1ccc(S(=O)(=O)Nc2cccc3c2O[C@@H](CN(C)Cc2ccc4c(c2)OCO4)[C@@H](C)CN([C@H](C)CO)C3=O)cc1 | 15.0* | nt | nt | 2.7
CCOC(=O)Cn1c2ccc(OC)cc2c2nc3ccccc3nc21 | nt | -1.3 | 53.9* | nt
COc1ccc(NC(=O)CN(c2cccc(F)c2)S(C)(=O)=O)cc1OC | nt | -3.7 | 7.0 | nt
Cc1ccc(S(=O)(=O)Nc2ccc3c(c2)C(=O)N([C@@H](C)CO)C[C@H](C)[C@@H](CN(C)C(=O)Nc2ccccc2)OCCCC[C@H](C)O3)cc1 | 16.6* | nt | nt | -2.4
Cc1ccc(-c2nc3cc(C)ccc3o2)cc1 | nt | 0.8 | 8.0 | nt
O=C(C[C@@H]1CC[C@@H](NC(=O)c2ccc(F)cc2)[C@H](CO)O1)NCc1ccncn1 | 11.9 | nt | nt | -5.2
O=C1N/C(=C\c2ccc(O)cc2)C(=O)c2ccccc21 | 3.7 | 0.7 | 37.9 | 82.8*
O=C1/C(=C/C=C/c2ccco2)SC(=S)N1NS(=O)(=O)c1ccccc1 | 43.2* | 118.9* | 60.0* | 78.9*
CCOCCCNC(=O)C1c2ccccc2Oc2ccccc21 | -6.3 | -1.4 | 6.6 | 41.3*
COc1ccc(C[C@H]2CN3C(=NC[C@@H]3Cc3ccc(O)cc3)N2C[C@H](C)NC(=O)CCC2CCCCC2)cc1 | 30.6* | nt | 1.2 | 6.3
Cc1cc(N2C(=O)Cc3ccccc3C2=O)ccc1C(C)C | -2.3 | 0.2 | 7.2 | 21.3
COc1ccccc1NC(=O)Nc1ccc2c(c1)C(=O)N(C)C[C@@H](OC)[C@@H](C)CN[C@H](C)CO2 | -0.5 | nt | nt | nt
